The values that follow come from PubChem BioAssay (EPA / NIEHS).

What is called AC50 is the concentration at which the activity in the assay is half-maximal.

Where “and” joins values, the source holds several entries; their conditions need not be identical. Identical values can stand only once. Inconclusive results are not listed. Calls of active or inactive are those of the source. How the source made its calls, unless noted: active means hit-call score of the fitted dose curve at least 0.9, where 1 is the maximum; inactive means score below 0.9.

Assay [1] deals with Nuclear respiratory factor 1 (Homo sapiens) (UniProt Q16656). Put plainly: ATG_NRF1_CIS: Attagene CIS-FACTORIAL HepG2 Assay for human Nuclear Respiratory Factor 1 (NRF1) Orphan Gene (AID 2282987). To be noted: HepG2 NRF1 cis-element reporter, Attagene multiplex; actives raise or lower the signal. In outline: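 Reporter mRNA induction or loss in HepG2 cells after 24 h dosing; cis-regulated reporter constructs report endogenous transcription-factor activity. Quantified by RT-PCR/capillary electrophoresis fluorescence, DMSO-referenced.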

The nature of assay [2]: ATG_NFI_CIS: Attagene CIS-FACTORIAL HepG2 Assay for human Nuclear Factor I (NFI) (AID 2282989). The conditions noted are these: HepG2 cis-regulatory reporter, NFI response element transcription; actives raise or lower the signal. The gist of the method:
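Transfected HepG2 liver cells, exposed 24 h, supplied total RNA for oligo(dT) reverse transcription and reporter-specific PCR. Labelled, HpaI-cut fragments were sized by capillary electrophoresis; DMSO set the baseline for bidirectional fitting.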

The target of assay [3] is Myc proto-oncogene protein (Homo sapiens) (UniProt P01106). Put plainly: ATG_Myc_CIS: Attagene CIS-FACTORIAL HepG2 Assay for human Myelocytomatosis (Myc) Proto-Oncogene Transcription Factor (AID 2282990). The conditions noted are these: HepG2, Attagene cis-reporter transcription factor activity; actives raise or lower the signal. The gist of the method: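 Transiently transfected HepG2 cells bearing cis-promoter reporter units for endogenous transcription factors; 24 h exposure. Reporter mRNA measured by RT-PCR, 6-FAM primer extension, HpaI cut and capillary electrophoresis; bidirectional fit relative to DMSO.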

Assay [4] is described as follows: ATG_NF_kB_CIS: Attagene CIS-FACTORIAL HepG2 Assay for human Nuclear Factor Kappa B (NF-kB) (AID 2282991). The conditions noted are these: HepG2 Attagene cis-factorial NF-kB reporter mRNA; actives raise or lower the signal. The gist of the method: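 DMSO served as negative control and baseline for bidirectional curve fitting. Transiently transfected HepG2 cells were dosed for 24 h, then reporter transcripts were measured by RT-PCR with capillary electrophoresis detection.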

Assay [5] is described as follows: ATG_NRF2_ARE_CIS: Attagene CIS-FACTORIAL HepG2 Assay for human Nuclear Factor Erythroid 2 Related Factor 2 (NFR2) response to Antioxidant Response Elements (ARE) (AID 2282992).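 On AC50: reporter mRNA level measured by RT-PCR and capillary electrophoresis fluorescence.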 The conditions noted are these: HepG2 Attagene ARE/NRF2 reporter, transcription factor activity; actives raise or lower the signal. In outline: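 Endogenous transcription factor activity in human liver HepG2 cells is tracked via a cis-element-driven reporter within a multiplexed set. mRNA induction is read by RT-PCR and capillary electrophoresis after 24 h, with DMSO as baseline.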

A short description of assay [6]: ATG_Oct_MLP_CIS: Attagene CIS-FACTORIAL HepG2 Assay for human Octamer-Binding Transcription Factor (Oct) (AID 2282993). The conditions noted are these: HepG2 Attagene cis-factorial Oct reporter, mRNA; actives raise or lower the signal. In outline:
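Using HepG2 cells bearing transfected cis-reporter constructs, mRNA induction was read after 24 h by fluorescent RT-PCR and capillary electrophoresis, with DMSO defining baseline for gain- or loss-of-signal fits.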

The nature of assay [7]: BSK_3C_TissueFactor: BioMAP Diversity Plus: 3C Assay for Tissue Factor Biomarker Activity (AID 2282997). The conditions noted are these: BioMAP 3C HUVEC, tissue factor biomarker readout; actives raise or lower the signal. The gist of the method:
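Tissue factor on primary human umbilical vein endothelium was read by ELISA 24 h after dosing, gain or loss relative to DMSO. Cytotoxicity ran alongside via SRB (0.1%, TCA-fixed, 560 nm).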

Assay [8] can be described thus: BSK_3C_uPAR: BioMAP Diversity Plus: 3C Assay for Urokinase-type plasminogen activator receptor (uPAR) Biomarker Activity (AID 2282998). To be noted: BioMAP 3C HUVEC, uPAR biomarker ELISA; actives raise or lower the signal. The gist of the method:
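In this endothelial cell-based assay, human umbilical vein primary cells were treated with chemicals and harvested at 24 h. uPAR was quantified using ELISA, with gains or losses fitted relative to DMSO controls.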

Assay [9] can be described thus: BSK_3C_VCAM1: BioMAP Diversity Plus: 3C Assay for Vascular cell adhesion molecule 1 (VCAM1) Biomarker Activity (AID 2282999). The conditions noted are these: BioMAP 3C HUVEC, VCAM1 ELISA, cytokine-stimulated; actives raise or lower the signal. In outline:
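HUVEC primary cells, 24 h compound exposure; VCAM-1 by ELISA; gain/loss of signal fitted bidirectionally vs DMSO baseline.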
Background: An ELISA detects its analyte on a solid surface through an enzyme-linked reagent.

A short description of assay [10]: BSK_4H_Eotaxin3: BioMAP Diversity Plus: 4H Assay for Eotaxin 3 Biomarker Activity (AID 2283000).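 Further: CCL26 protein level quantified by ELISA in parallel with SRB cytotoxicity check.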 To be noted: primary human endothelial cells (HUVEC); actives raise or lower the signal. The gist of the method:
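Human umbilical vein endothelial cells (BSK_4H system) dosed with test chemical; Eotaxin-3 (CCL26) measured by ELISA 24 h after dosing. Bidirectional curve fitting relative to DMSO negative control as baseline.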

Assay [11] concerns the target human Peroxisome Proliferator-activated Receptor alpha (PPARa), PPARA (gene 5465) (UniProt Q07869). Put plainly: ATG_PPARa_TRANS: Attagene TRANS-FACTORIAL HepG2 Assay for human Peroxisome Proliferator-activated Receptor alpha (PPARa) (AID 2283001; active means hit-call score of the fitted dose curve at least 0.9, where 1 is the maximum). In outline: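 Transient HepG2 transfection, GAL4-UAS reporters, NR-Gal4 chimeras; 24 h compound exposure. Readout: reporter transcripts by RT-PCR, 6-FAM primer extension, HpaI digest, capillary electrophoresis. Positive direction vs DMSO baseline.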

In assay [12] the target is human Peroxisome Proliferator-activated Receptor delta (PPARd), PPARD (gene 5467) (UniProt Q03181). Put plainly: ATG_PPARd_TRANS: Attagene TRANS-FACTORIAL HepG2 Assay for human Peroxisome Proliferator-activated Receptor delta (PPARd) (AID 2283002; active means hit-call score of the fitted dose curve at least 0.9, where 1 is the maximum). The gist of the method:
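HepG2 cells transiently transfected with GAL4-UAS multiplexed reporter units driven by exogenous chimeric NR-GAL4 proteins; 24 h compound exposure. Reporter mRNA measured by RT-PCR, 6-FAM primer extension, HpaI digestion and capillary electrophoresis; gain of signal fitted relative to DMSO.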

Read-out in assay [13]: Intercellular Adhesion Molecule 1 (ICAM1), ICAM1 (gene 3383)
Put plainly: BSK_3C_ICAM1: BioMAP Diversity Plus: 3C Assay for Intercellular Adhesion Molecule 1 (ICAM1) Biomarker Activity (AID 2283003). The conditions noted are these: primary human endothelial cells (HUVEC); actives raise or lower the signal. The gist of the method:
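ELISA read-out of ICAM-1; HUVEC (primary human), 3C system, 24 h post-dosing; bidirectional fit vs DMSO baseline.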

Assay [14] deals with human Retinoic Acid Receptor beta (RARb), RARB (gene 5915) (UniProt P10826). Put plainly: ATG_RARb_TRANS: Attagene TRANS-FACTORIAL HepG2 Assay for human Retinoic Acid Receptor beta (AID 2283004; active means hit-call score of the fitted dose curve at least 0.9, where 1 is the maximum). In outline: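 Induction of reporter mRNA from a chimeric RARb-Gal4 construct was measured by RT-PCR, FAM labelling, HpaI digestion and capillary electrophoresis. Measurements followed 24 h compound treatment of transiently transfected human HepG2 liver cells, with DMSO as baseline.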

In assay [15] the target is Retinoic acid receptor alpha (Homo sapiens) (UniProt P10276). The assay is described as follows: ATG_RARa_TRANS: Attagene TRANS-FACTORIAL HepG2 Assay for human Retinoic Acid Receptor alpha (RARa) (AID 2283005; active means hit-call score of the fitted dose curve at least 0.9, where 1 is the maximum). In outline: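 HepG2 transiently transfected with multiplex GAL4-UAS reporter units including a human RARa–GAL4 chimera; 24 h compound exposure. Reporter mRNA quantified by RT-PCR, 6-FAM labeling and capillary electrophoresis; gain of signal versus DMSO.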

Assay [16] can be described thus: BSK_3C_Proliferation: Cell Proliferation Assessment in the BioMAP Diversity Plus: 3C Assay (AID 2283006).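 Further: potency may reflect either rise or fall in cell number versus DMSO.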 To be noted: primary human endothelial cells (HUVEC). In outline: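 HUVEC, sub-confluent; 48 h chemical exposure; 10% TCA fix, 0.1% SRB stain, A560 total protein. Gain or loss of signal fitted both directions vs DMSO control.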
The target in assay [17] is Peroxisome proliferator-activated receptor gamma (Homo sapiens) (UniProt P37231). Put plainly: ATG_PPARg_TRANS: Attagene TRANS-FACTORIAL HepG2 Assay for human Peroxisome Proliferator-activated Receptor-gamma (PPARg) (AID 2283007; active means hit-call score of the fitted dose curve at least 0.9, where 1 is the maximum). In outline:
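Chimeric NR-Gal4 transactivation is measured in transiently transfected HepG2 cells by reporter mRNA induction at 24 h. Detection uses RT-PCR with fluorescent labelling and capillary electrophoresis; DMSO defines baseline.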

Assay [18] has as its target Nuclear receptor subfamily 1 group I member 2 (Homo sapiens) (UniProt O75469). The assay is described as follows: ATG_PXR_TRANS: Attagene TRANS-FACTORIAL HepG2 Assay for human Pregnane X Receptor (PXR) (AID 2283008; active means hit-call score of the fitted dose curve at least 0.9, where 1 is the maximum). In outline:
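HepG2 transfected (FuGene 6) with GAL4-UAS reporter units + PXR-Gal4 chimera; dosed 24 h. Total RNA → oligo(dT) RT → PCR → 6-FAM primer extension → HpaI cut → CE. Gain-of-signal vs DMSO.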

In assay [19] the target is human Retinoic Acid Receptor gamma (RARg), RARG (gene 5916) (UniProt P13631). Put plainly: ATG_RARg_TRANS: Attagene TRANS-FACTORIAL HepG2 Assay for human Retinoic Acid Receptor gamma (RARg) (AID 2283009; active means hit-call score of the fitted dose curve at least 0.9, where 1 is the maximum). The gist of the method:
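Readout: reporter transcript levels via RT-PCR, 6-FAM primer-extension labelling, HpaI digestion and capillary electrophoresis. Cells: HepG2 carrying transfected RARg-GAL4 chimera plus UAS reporter set. Dosing 24 h; DMSO negative control.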

The target of assay [20] is Cellular tumor antigen p53 (Homo sapiens) (UniProt P04637). Put plainly: ATG_p53_CIS: Attagene CIS-FACTORIAL HepG2 Assay for human p53 Transcription Factor (AID 2282994). The conditions noted are these: HepG2 p53 cis-element reporter, Attagene mRNA; actives raise or lower the signal. In outline:
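Steps: transfect HepG2 with multiplexed cis reporter constructs; dose chemicals 24 h; extract RNA, reverse-transcribe, PCR-amplify reporter sequences; FAM-label, HpaI-digest, resolve fragments by CE. Activity fitted both directions relative to DMSO.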

human Peroxisome Proliferator-activated Receptor delta (PPARd), PPARD (gene 5467), sequence (Q03181 whole entry, looked up, the tested form may be a part): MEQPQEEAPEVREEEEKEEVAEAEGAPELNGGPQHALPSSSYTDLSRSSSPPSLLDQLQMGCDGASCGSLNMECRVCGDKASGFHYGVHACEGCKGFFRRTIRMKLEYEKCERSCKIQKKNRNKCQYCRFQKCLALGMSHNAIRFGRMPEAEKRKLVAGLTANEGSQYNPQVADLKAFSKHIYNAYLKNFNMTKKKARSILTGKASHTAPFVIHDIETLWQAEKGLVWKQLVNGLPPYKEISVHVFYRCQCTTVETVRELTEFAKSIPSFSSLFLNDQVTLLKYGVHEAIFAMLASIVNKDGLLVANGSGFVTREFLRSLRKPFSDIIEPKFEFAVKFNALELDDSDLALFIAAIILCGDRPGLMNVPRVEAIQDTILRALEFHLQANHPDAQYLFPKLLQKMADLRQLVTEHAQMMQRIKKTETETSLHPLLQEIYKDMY
human Peroxisome Proliferator-activated Receptor alpha (PPARa), PPARA (gene 5465), sequence (Q07869 whole entry, looked up, the tested form may be a part): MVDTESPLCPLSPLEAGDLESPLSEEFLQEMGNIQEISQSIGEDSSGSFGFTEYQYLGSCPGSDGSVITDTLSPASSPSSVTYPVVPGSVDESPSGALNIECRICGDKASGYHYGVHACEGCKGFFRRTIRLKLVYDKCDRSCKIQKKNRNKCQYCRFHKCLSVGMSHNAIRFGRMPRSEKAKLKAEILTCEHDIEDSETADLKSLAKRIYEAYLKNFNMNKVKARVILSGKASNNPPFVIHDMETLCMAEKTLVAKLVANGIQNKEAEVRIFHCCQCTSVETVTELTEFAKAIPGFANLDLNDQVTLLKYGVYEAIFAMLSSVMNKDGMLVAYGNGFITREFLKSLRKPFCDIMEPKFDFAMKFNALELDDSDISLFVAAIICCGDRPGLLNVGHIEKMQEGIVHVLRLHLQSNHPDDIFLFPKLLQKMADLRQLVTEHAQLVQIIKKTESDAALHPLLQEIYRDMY
human Retinoic Acid Receptor gamma (RARg), RARG (gene 5916), sequence (P13631 whole entry, looked up, the tested form may be a part): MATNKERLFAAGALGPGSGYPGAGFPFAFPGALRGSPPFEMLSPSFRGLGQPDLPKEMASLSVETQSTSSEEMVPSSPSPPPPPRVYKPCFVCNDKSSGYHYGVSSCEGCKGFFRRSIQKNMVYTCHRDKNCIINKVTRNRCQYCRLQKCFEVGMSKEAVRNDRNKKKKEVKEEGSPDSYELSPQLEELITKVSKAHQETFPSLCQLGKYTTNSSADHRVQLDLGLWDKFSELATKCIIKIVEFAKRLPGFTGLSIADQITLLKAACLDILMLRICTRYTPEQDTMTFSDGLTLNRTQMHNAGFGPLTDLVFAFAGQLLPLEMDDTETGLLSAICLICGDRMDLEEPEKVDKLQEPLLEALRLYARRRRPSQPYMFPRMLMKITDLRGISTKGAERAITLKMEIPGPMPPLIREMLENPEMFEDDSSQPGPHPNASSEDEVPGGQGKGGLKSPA
Retinoic acid receptor alpha (Homo sapiens), sequence (P10276 whole entry, looked up, the tested form may be a part): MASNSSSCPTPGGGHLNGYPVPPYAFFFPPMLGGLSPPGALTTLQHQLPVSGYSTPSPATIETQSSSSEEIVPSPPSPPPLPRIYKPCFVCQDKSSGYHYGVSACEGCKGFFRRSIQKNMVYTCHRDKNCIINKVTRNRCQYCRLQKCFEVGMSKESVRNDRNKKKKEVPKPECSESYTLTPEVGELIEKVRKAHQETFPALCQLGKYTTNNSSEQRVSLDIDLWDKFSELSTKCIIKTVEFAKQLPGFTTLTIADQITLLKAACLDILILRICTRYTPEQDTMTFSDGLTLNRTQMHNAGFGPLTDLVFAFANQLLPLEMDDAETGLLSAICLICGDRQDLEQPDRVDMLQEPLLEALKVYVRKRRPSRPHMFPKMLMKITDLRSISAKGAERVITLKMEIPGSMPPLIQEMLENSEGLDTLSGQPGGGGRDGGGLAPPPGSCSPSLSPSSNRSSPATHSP
Cellular tumor antigen p53 (Homo sapiens), sequence (P04637 whole entry, looked up, the tested form may be a part): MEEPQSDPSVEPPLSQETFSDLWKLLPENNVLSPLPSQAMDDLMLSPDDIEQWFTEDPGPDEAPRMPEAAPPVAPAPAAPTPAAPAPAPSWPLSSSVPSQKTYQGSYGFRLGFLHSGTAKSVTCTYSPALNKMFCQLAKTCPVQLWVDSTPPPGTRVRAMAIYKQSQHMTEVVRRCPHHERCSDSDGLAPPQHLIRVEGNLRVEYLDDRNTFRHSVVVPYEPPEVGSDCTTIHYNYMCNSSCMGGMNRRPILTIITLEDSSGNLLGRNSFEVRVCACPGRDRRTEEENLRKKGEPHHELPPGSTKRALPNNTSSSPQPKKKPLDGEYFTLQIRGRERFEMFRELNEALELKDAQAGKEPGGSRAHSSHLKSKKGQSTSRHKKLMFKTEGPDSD
Peroxisome proliferator-activated receptor gamma (Homo sapiens), sequence (P37231 whole entry, looked up, the tested form may be a part): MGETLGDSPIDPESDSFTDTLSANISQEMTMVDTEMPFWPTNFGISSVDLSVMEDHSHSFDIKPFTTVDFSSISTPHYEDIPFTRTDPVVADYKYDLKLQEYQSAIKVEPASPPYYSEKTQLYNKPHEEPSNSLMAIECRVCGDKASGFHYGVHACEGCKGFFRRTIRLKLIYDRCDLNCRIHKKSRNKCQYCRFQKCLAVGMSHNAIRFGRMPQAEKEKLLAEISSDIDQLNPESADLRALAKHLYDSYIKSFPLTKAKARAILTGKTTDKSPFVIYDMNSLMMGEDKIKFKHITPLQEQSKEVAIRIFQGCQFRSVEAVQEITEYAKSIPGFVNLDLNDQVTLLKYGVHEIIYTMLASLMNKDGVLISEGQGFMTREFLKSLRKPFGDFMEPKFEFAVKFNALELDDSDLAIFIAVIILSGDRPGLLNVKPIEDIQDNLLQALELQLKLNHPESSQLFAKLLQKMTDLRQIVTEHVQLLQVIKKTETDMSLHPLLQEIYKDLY
human Retinoic Acid Receptor beta (RARb), RARB (gene 5915), sequence (P10826 whole entry, looked up, the tested form may be a part): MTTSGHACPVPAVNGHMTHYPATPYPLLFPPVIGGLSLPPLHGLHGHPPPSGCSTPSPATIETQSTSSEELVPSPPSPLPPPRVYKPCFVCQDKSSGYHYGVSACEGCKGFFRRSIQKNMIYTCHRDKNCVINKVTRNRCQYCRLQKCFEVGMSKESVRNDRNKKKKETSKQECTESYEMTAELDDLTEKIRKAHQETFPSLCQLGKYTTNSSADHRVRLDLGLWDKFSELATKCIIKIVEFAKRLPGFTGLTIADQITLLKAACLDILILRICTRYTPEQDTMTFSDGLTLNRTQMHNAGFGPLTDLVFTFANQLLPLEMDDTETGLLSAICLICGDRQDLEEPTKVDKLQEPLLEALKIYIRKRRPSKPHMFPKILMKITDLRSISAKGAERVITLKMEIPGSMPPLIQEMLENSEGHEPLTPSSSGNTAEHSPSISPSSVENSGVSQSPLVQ
Nuclear respiratory factor 1 (Homo sapiens), sequence (Q16656 whole entry, looked up): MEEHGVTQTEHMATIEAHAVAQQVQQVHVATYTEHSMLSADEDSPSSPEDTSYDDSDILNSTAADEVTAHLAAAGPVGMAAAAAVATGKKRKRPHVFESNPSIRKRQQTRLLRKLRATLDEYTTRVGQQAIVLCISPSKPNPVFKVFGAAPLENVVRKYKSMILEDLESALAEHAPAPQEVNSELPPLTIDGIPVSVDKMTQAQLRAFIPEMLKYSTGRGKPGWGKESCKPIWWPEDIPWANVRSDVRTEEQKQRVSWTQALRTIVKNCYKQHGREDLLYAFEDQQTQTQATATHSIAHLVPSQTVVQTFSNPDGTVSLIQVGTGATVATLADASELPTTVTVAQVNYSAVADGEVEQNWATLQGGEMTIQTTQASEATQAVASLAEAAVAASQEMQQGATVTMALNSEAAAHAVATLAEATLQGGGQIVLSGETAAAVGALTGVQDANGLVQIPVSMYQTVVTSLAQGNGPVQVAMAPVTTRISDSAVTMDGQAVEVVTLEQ
Nuclear receptor subfamily 1 group I member 2 (Homo sapiens), sequence (O75469 whole entry, looked up, the tested form may be a part): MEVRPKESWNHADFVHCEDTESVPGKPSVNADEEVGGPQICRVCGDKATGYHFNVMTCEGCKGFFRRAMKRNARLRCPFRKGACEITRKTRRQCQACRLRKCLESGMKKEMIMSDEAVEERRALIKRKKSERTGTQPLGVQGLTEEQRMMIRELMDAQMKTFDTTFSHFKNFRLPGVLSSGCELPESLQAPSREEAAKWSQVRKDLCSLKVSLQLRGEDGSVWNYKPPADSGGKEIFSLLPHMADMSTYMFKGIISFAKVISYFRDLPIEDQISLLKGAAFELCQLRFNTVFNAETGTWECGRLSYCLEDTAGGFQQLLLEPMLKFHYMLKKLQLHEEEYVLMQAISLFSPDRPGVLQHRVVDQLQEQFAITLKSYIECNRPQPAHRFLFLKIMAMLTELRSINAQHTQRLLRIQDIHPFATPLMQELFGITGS
Myc proto-oncogene protein (Homo sapiens), sequence (P01106 whole entry, looked up): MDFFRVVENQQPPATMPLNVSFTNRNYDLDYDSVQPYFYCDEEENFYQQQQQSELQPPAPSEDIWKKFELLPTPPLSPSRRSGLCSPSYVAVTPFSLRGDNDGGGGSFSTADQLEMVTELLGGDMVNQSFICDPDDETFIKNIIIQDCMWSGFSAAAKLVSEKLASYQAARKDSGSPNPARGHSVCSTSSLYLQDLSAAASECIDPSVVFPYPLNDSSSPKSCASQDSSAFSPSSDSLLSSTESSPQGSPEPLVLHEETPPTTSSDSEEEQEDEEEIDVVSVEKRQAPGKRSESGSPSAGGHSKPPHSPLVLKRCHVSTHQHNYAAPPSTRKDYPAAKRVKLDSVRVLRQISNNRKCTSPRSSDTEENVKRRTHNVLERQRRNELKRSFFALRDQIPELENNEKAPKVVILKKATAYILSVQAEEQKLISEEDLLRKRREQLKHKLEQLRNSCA

For `CNS(=O)(=O)C(F)(F)C(F)(F)C(F)(F)C(F)(F)C(F)(F)C(F)(F)C(F)(F)C(F)(F)F`, the compound was called inactive in assay [1], in [2], in assay [3], in assay [4], in assay [5] and in assay [6]. In addition, the result in assay [7], in assay [8], in assay [9], in [10], in [11] and in assay [12] was inactive. The outcome in assay [13], in [14], in assay [15], in assay [17], in [18] and in assay [19] was inactive. For the same compound, the AC50 in [16] was 30 µM (active) and 23.8 µM (active).
Consider `CCCCOC(=O)C(C)O` (stereo not given), for which the call in assay [1], in assay [2], in assay [3], in assay [4], in assay [5] and in [6] was inactive. Further, the result in [20], in [11], in assay [12], in assay [14], in assay [17] and in [19] was inactive.
For `CCOC(=O)C1CC(=O)C(=C(O)C2CC2)C(=O)C1` (stereo not given), the outcome in assay [1], in assay [2], in assay [3], in assay [4], in assay [5] and in assay [6] was inactive. Also, the compound was called inactive in assay [20], in assay [12], in assay [17] and in assay [18].
With `O=c1cccc[nH]1`, the call in [1], in [2], in assay [3], in [4], in [5] and in [6] was inactive. The call in assay [20], in assay [14], in [15] and in assay [17] was inactive.
Take `O=C(c1ccccc1)c1ccc(Cl)cc1`: the call in [1], in assay [2], in [3], in [4], in [6] and in assay [20] was inactive. Moreover, the call in [12] was inactive. Moreover, the AC50 in assay [5] was 132 µM (active); in assay [17] it was 51.6 µM (active); in [18], 37.1 µM (active).
As to `COCCOCCC[Si](C)(O[Si](C)(C)C)O[Si](C)(C)C`, the call in assay [1], in assay [2], in [3], in assay [4], in assay [20] and in assay [12] was inactive. In addition, the call in [14], in [17] and in [19] was inactive. For the same compound, the AC50 is 1.64 µM (active) in assay [5], 3.74 µM (active) in [6] and 1.47 µM (active) in [18].
In the case of `CCCCOC(=O)[C@H](C)O`, the call in [1], in [2], in [3], in [4], in [5] and in [6] was inactive. Further, the outcome in [20], in assay [12], in assay [15] and in assay [17] was inactive.
As to `CCC(C)CO` (stereo not given), the compound was called inactive in assay [1], in assay [2], in assay [3], in [4], in assay [5] and in [6]. Moreover, the compound was classed as inactive in assay [20], in [11], in assay [17], in [18] and in assay [19].
As for `CC(C)(C)C(=O)C1C(=O)c2ccccc2C1=O`, the result in assay [1], in [2], in assay [3], in [4], in assay [20] and in [11] was inactive. In addition, the call in assay [12], in assay [14], in assay [15] and in [19] was inactive. Besides, the AC50 in [5] was 31.5 µM (active); in [6], 63.1 µM (active); in [17], 28 µM (active); in assay [18] it was 22.4 µM (active).
Turning to `CCCCCCCCCCCC(=O)Cl`, the compound was classed as inactive in [1], in assay [2], in assay [3], in assay [6], in [20] and in assay [11]. In addition, the result in assay [18] and in [19] was inactive. Besides, the AC50 is 123 µM (active) in assay [4], 74.5 µM (active) in [5], 125 µM (active) in assay [12] and 72.9 µM (active) in assay [17].
